Test [1] in a line: qHTS for Inhibitors of Plasmodium falciparum (DD2) proliferation (AID 504314).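 Also: parasite DNA measured by SYBR Green fluorescence after red cell lysis; plate controls were DMSO vehicle for no effect and artemisinin wells for full effect.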 The method, boiled down: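 Erythrocytes infected with P. falciparum Dd2 (0.3% parasitemia, 2.5% hematocrit) exposed to compound 72 h at 37C, 5% CO2. Parasite DNA quantified by SYBR Green fluorescence after saponin/Triton lysis overnight; normalized to 0.29 uM artemisinin and DMSO.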
The nature of test [2]: qHTS for Inhibitors of Plasmodium falciparum (GB4) proliferation (AID 504315).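 Also: 0% = DMSO vehicle and -100% = 0.29 µM artemisinin control; nearly all actives have a fitted effect of over 50% in size.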 In outline:
(§1)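 Erythrocytes infected with P. falciparum line (0.3% parasitemia, 2.5% hematocrit final) incubated with compounds 72 h at 37 °C, 5% CO2; SYBR Green lysis buffer added, fluorescence read next day. Normalized to 0.29 uM artemisinin and DMSO.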
(Quantitative high-throughput screening tests each substance at several concentrations.)

Test [3] is described as follows: qHTS for Inhibitors of Plasmodium falciparum (7G8) proliferation (AID 504316).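 Also: series mostly up to about 6.7 µM; 0% = DMSO vehicle and -100% = 0.29 µM artemisinin full kill; nearly all actives have a fitted effect of over 65% in size.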 In outline:
as §1

A short description of test [4]: qHTS for Inhibitors of Plasmodium falciparum (HB3) proliferation (AID 504318).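 Also: 0% = DMSO vehicle and -100% = artemisinin control; nearly all actives have a fitted effect of over 60% in size.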 In outline: as §1
Test [5] can be described thus: qHTS for Inhibitors of Plasmodium falciparum (CP250) proliferation (AID 504320).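 Also: plate controls were DMSO vehicle for no effect and 0.29 µM artemisinin control for full effect.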 In outline:
as §1

The target in test [6] is Atrial natriuretic peptide receptor 1 (Homo sapiens) (UniProt P16066). In words: Natriuretic polypeptide receptor (hNpr1) antagonism - Pilot CMLD screen (AID 1347052; calls by dose curve;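 also: HEK293 cells with hNpr1 stimulated by hNppA peptide at 0.1 nM; cGMP level read as GloSensor luciferase luminescence after agonist stimulation; series mostly up to about 9.2 µM; % is scaled to controls: 0 for no effect and ±100 for the full control effect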).
The target of test [7] is Cytochrome P450 3A4 (Homo sapiens) (UniProt P08684). In words: qHTS Assay for Activators of Cytochrome P450 3A4 (AID 885). Also: nearly all actives have a fitted effect of over 65% in size. The method, boiled down: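 Human CYP3A4 (20 nM) with Luciferin-PPXE at 25 uM (its KM) in 200 mM KPO4; 10 min compound preincubation, then NADPH regeneration and 60 min reaction at RT. Luciferin read by luminescence; normalized to 57 uM ketoconazole full inhibition.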

The target of test [8] is Cytochrome P450 2D6 (Homo sapiens) (UniProt P10635). The experiment in a line: qHTS Assay for Inhibitors and Substrates of Cytochrome P450 2D6 (AID 891). Also: nearly all actives have a fitted effect of over 60% in size. Also: potency is read from the fitted curve at half-maximal effect.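 As to activity change, negative = inhibition: luciferin methyl ether substrate demethylated by CYP2D6 with NADPH regeneration; % is scaled to controls: 0 for no effect and ±100 for the full control effect.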 The method, boiled down:
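Human CYP2D6 (5 nM) with 30 uM Luciferin-ME EGE (at Km) in 100 mM KPO4, compound preincubated 10 min, then NADPH regeneration system for 60 min at room temperature. Luciferin read by luminescence; normalized to 1.43 uM quinidine.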

Test [9] addresses Cytochrome P450 2C19 (Homo sapiens) (UniProt P33261). The experiment in a line: qHTS Assay for Inhibitors and Substrates of Cytochrome P450 2C19 (AID 899). Also: nearly all actives have a fitted effect of over 60% in size. Also: potency is read from the fitted curve at half-maximal effect. As to activity, negative = inhibition: % is scaled to controls: 0 for no effect and ±100 for the full control effect. In outline: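 Luminescence readout of luciferin formed from 10uM Luciferin-H EGE (KM level) by 5 nM CYP2C19 in 50mM KPO4. 60 min NADPH-driven reaction at 37C after 10 min compound preincubation; data scaled to 57uM ketoconazole inhibition.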

For test [10], the target named is Cytochrome P450 3A4 (Homo sapiens) (UniProt P08684). In words: qHTS Assay for Inhibitors and Substrates of Cytochrome P450 3A4 (AID 884). Also: nearly all actives have a fitted effect of over 50% in size. Also: potency is read from the fitted curve at half-maximal effect. As to activity change, negative = inhibition: series mostly up to about 57 µM; % is scaled to controls: 0 for no effect and ±100 for the full control effect. The method, boiled down:
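20 nM human CYP3A4 with 25 uM Luciferin-PPXE (at KM) in 200 mM KPO4, preincubated 10 min with compound; NADPH regeneration started a 60 min RT reaction. Luciferin detected by luminescence, normalized to 57 uM ketoconazole as full inhibition.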

The target of test [11] is Cytochrome P450 2C9 (Homo sapiens) (UniProt P11712). In words: qHTS Assay for Inhibitors and Substrates of Cytochrome P450 2C9 (AID 883). Also: % is scaled to controls: 0 for no effect and ±100 for the full control effect; nearly all actives have a fitted effect of over 60% in size. In outline: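 Luminescent read-out of deoxyluciferin hydroxylation, normalized to 57uM sulphaphenazole (AC100). Reaction: 10nM enzyme, 100uM Luciferin-H (equal to KM), 25mM KPO4, 10 min compound preincubation, then 60 min with NADPH regeneration, both at 37C.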

This is an account of results in PubChem BioAssay (NCATS).

Several values for one entry are separate records, joined by “and”; a condition that tells them apart may be missing. Equal entries are not always repeated. A number with no mark means an inactive call. Records with an inconclusive call do not appear. Activity calls are given as the source filed them. Unless noted, calls follow the shape of the dose curve; as a rule, active = well fitted curve in the direction sought with a large enough effect; inconclusive = small, poorly fitted or top-dose-only effect, or another doubt; inactive = no such curve, though single readings can be large; an effect the other way counts as inactive or inconclusive.

Sequence of Atrial natriuretic peptide receptor 1 (Homo sapiens) (P16066 whole entry, looked up): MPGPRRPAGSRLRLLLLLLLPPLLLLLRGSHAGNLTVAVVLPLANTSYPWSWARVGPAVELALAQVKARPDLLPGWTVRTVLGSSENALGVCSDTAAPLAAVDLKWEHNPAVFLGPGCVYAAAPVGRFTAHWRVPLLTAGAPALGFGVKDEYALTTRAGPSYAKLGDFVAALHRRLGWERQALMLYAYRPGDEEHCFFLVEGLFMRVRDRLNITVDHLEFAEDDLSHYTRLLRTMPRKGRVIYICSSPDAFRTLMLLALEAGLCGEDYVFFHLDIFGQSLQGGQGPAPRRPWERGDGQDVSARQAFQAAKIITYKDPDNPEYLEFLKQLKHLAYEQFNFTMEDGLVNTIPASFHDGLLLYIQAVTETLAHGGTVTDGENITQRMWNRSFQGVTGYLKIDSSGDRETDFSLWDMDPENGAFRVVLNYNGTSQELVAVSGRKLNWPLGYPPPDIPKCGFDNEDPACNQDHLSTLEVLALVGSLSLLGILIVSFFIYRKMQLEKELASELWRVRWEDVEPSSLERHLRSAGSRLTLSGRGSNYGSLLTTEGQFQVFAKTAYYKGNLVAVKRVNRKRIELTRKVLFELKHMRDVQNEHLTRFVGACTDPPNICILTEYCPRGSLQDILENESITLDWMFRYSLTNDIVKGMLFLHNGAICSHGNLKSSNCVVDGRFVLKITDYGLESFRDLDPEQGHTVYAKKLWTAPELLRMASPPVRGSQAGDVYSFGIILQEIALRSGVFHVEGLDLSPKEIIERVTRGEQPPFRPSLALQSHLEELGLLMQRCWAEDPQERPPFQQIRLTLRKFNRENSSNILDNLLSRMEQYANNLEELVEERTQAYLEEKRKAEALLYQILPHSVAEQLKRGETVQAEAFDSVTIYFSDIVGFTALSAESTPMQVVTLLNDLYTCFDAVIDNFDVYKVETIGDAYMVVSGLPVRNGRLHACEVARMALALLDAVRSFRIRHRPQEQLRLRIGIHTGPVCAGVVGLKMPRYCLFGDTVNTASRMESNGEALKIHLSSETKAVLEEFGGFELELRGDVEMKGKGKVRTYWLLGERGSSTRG
Sequence of Cytochrome P450 2C19 (Homo sapiens) (P33261 whole entry, looked up): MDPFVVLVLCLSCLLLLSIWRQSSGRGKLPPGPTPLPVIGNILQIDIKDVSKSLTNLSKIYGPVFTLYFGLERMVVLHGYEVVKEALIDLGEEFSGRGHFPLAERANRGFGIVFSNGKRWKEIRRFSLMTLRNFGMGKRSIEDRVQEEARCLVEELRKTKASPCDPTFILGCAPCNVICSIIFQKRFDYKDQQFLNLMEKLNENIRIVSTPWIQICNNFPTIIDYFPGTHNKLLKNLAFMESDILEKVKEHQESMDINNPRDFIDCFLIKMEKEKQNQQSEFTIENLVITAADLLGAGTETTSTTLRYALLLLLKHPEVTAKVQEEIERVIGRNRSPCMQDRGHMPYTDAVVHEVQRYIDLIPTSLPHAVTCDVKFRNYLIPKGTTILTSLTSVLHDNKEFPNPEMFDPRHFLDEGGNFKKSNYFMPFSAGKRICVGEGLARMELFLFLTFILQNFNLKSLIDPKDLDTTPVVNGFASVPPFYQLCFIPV
Sequence of Cytochrome P450 3A4 (Homo sapiens) (P08684 whole entry, looked up): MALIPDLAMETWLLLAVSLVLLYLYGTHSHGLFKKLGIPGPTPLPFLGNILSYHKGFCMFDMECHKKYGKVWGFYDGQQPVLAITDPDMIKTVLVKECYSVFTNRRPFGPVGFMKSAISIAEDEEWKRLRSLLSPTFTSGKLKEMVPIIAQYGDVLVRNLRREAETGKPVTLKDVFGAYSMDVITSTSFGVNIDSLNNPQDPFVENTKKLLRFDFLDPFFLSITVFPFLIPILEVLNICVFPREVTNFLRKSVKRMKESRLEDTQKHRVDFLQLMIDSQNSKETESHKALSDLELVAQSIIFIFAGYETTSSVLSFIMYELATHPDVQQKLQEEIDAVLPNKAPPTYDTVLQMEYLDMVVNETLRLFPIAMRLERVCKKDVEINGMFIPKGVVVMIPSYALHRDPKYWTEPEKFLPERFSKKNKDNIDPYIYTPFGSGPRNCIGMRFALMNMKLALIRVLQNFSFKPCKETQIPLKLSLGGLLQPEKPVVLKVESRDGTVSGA
Sequence of Cytochrome P450 2D6 (Homo sapiens) (P10635 whole entry, looked up): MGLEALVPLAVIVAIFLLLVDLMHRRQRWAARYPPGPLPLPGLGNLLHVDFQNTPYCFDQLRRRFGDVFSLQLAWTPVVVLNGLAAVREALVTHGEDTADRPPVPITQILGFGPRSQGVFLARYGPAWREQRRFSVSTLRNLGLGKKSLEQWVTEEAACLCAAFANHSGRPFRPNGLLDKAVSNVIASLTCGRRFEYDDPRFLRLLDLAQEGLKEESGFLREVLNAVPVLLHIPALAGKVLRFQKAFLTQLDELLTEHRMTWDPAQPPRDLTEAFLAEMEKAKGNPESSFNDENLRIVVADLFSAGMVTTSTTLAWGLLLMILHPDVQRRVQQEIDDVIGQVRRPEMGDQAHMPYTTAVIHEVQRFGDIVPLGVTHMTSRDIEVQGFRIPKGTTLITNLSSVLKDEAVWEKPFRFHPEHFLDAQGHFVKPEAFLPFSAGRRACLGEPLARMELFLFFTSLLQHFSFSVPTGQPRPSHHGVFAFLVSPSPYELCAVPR
Sequence of Cytochrome P450 2C9 (Homo sapiens) (P11712 whole entry, looked up): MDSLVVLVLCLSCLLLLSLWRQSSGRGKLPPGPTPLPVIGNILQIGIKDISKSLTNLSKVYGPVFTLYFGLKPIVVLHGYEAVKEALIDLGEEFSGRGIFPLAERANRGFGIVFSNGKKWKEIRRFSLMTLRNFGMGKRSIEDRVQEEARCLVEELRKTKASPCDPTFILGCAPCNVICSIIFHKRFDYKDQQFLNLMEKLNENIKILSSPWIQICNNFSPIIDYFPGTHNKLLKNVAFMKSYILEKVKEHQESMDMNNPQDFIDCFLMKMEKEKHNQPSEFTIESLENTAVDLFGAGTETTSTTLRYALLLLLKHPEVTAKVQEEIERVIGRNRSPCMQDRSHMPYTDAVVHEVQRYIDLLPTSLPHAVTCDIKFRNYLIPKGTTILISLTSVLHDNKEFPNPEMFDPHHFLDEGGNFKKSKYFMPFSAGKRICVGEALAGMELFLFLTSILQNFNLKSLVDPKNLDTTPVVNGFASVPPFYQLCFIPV

Turning to `COC(=O)CCCC1=CC2=CC(=O)C(C)(OC(=O)c3cccs3)C(=O)C2=CN1CCCOC(C)C` (stereo not given), the Potency entry in test [1], in test [2], in test [3], in [4], in test [5] and in test [6] was “inactive” throughout.

Turning to `CC(CCN1CCCCc2nc(C)c(C)cc21)=NOC[C@@H](O)[C@H]1O[C@@H]2OC(C)(C)O[C@H]2[C@@H]1O`, the Potency result in test [1], in test [2], in test [3], in [4], in [5] and in test [6] was “inactive” each time.

On to `CC(=O)OC[C@H]1O[C@H](CCON=C(C)CCC(=O)OC[C@H]2O[C@H](C#Cc3ccccc3)C=C[C@H]2Oc2ccc(C)cc2)C=C[C@H]1OC(C)=O`, for which the Potency entry in [1], in test [2], in test [3], in test [4], in test [5] and in test [6] was “inactive” throughout.

For `CC[C@H](C)[C@@H](NC(=O)O[C@@H]1C(=O)c2ccc(OC)cc2O[C@H]1c1ccc2c(c1)OCO2)C(=O)OC`, the Potency entry in [1], in test [2], in test [3], in test [4], in [5] and in test [6] was “inactive” throughout.

Turning to `COCCN1C(=NCCc2cccnc2)NC(c2ccccc2)C(C(=O)OC)=C1C` (stereo not given), the Potency entry in test [1], in [2], in test [3], in test [4], in test [5] and in [6] was “inactive” throughout.

On to `COC[C@H]1O[C@@H](c2c(OC)cc(OC)cc2OC)[C@H](OC)[C@@H](OC)[C@H]1OC`, for which the Potency result in test [1], in test [2], in test [3], in test [4], in test [5] and in test [6] was “inactive” each time.

For `O=C1CCCC=C1C(O)CCOCc1ccccc1` (stereo not given), the Potency entry in [1], in [2], in test [3], in [4], in test [5] and in test [6] was “inactive” throughout.

For `C[C@H]1[C@H](O)[C@@H](N=[N+]=[N-])CCO[C@H]1c1ccccc1`, the Potency entry in [1], in [2], in [3], in [4], in test [5] and in test [6] was “inactive” in each case.

On to `C=CCOC(=O)C1(C(NC(=O)OC)c2ccccc2)C(=O)Cc2ccccc21` (stereo not given), for which the Potency result in test [1], in [2], in [3], in test [5] and in [6] was “inactive” in each case.

For the compound `CC=COC(=O)N[C@@H](c1cccc(C)c1)[C@]1(C(=O)OCC)CCCC1=O`, the Potency result in [1], in test [2], in test [3], in test [5] and in test [6] was “inactive” in each case.

`O=C(NN=C1C[C@@H](O)[C@H](O)[C@H]2[C@@H]3C(=O)N(C4CCCCC4)C(=O)[C@@H]3CC[C@@H]12)OCc1ccccc1`: the Potency entry in test [1], in test [2], in test [3], in test [5] and in [6] was “inactive” in each case.

For the compound `CON(C)C(=O)c1nnc2c3ccccc3n(S(=O)(=O)c3ccc(C)cc3)c2n1`, the activity change, positive = activation in test [7] was -39.7% [at 11.4 µM] and -50.5% [at 11.4 µM]. The Potency result in test [1], in test [2], in test [3], in [4], in test [5] and in test [6] was “inactive” throughout.

As for `COC(=O)c1ccc(CN2C(=O)[C@]3(O[C@H](C)CC4=CCCC43)c3c(Br)cccc32)cc1` (stereo not given in full), the Potency result in test [1], in test [2], in test [3], in test [5] and in [6] was “inactive” throughout.

Turning to `CCCCCCCC1=CC2=CC(=O)C(C)(OC(C)=O)C(=O)C2=CN1CCc1ccccc1` (stereo not given), the activity change, positive = activation in test [7] was -45.9% [at 11.4 µM]. Besides, the Potency in [8] is 3.16 µM (active). Further, the activity, negative = inhibition in test [9] is 78.5% [at 11.4 µM]. Besides, the Potency entry in test [1], in test [2], in test [3], in test [4] and in test [6] was “inactive” in each case.

Regarding `O=C(NC(CC1=CCCCC1)c1ccc2c(c1)OCO2)C(F)(F)F` (stereo not given), the Potency entry in test [1], in test [2], in [3], in [5] and in test [6] was “inactive” in each case.

Turning to `COc1ccc2c(c1)[C@@]1(OCCC=C[C@@H]1C)C(=O)N2CC1CC1`, the Potency entry in [1], in test [2], in test [3], in test [5] and in test [6] was “inactive” each time.

`Cc1ccc(S(=O)(=O)n2c3ccccc3c3nnc(C(=O)c4ccccc4)nc32)cc1`: the Potency in test [10] was 3.98 µM (active). Moreover, the activity change, positive = activation in test [7] is -61.8% [at 11.4 µM]. Moreover, the Potency result in test [1], in test [2], in test [3], in test [4], in test [5] and in test [6] was “inactive” each time.

For the compound `CCOC(=O)CN1C(=O)[C@]2(O[C@H](C)CC3=CCCC32)c2c(Br)cccc21` (stereo not given in full), the Potency result in test [1], in test [2], in test [3], in test [5] and in [6] was “inactive” each time.

On to `CC(=O)c1ccc(OCc2ccccc2)c(C)c1O`, for which the activity change, negative = inhibition in [10] is -20.5% [at 11.4 µM]; in [8], -4.53% [at 11.4 µM]. For the same compound, the Potency in [9] was 0.0501 µM (active). In addition, the Potency entry in test [1], in test [2], in test [3], in test [4], in test [5] and in test [6] was “inactive” throughout.

For `COCCN1C(=O)NC(c2ccc(Br)cc2)C(C(=O)OC)=C1C` (stereo not given), the Potency entry in test [1], in test [2], in test [3], in test [5] and in test [6] was “inactive” in each case.

On to `COCn1c2ccccc2c2nnc(C(=O)O)nc21`, for which the activity change, negative = inhibition in test [11] is -6.97% [at 11.4 µM]; in [10] it was -11.5% [at 11.4 µM]; in test [8], 12.8% [at 11.4 µM]. In addition, the activity, negative = inhibition in test [9] is 65.8% [at 11.4 µM]. The Potency entry in test [1], in test [2], in test [3], in test [4], in test [5] and in test [6] was “inactive” in each case.

On to `COc1cc2c(c(OC)c1OC)C1(c3ccccc3)CCCCCC1[C@@H]2NC(=O)C(F)(F)F` (stereo not given in full), for which the Potency entry in [1], in [2], in test [3], in test [5] and in test [6] was “inactive” each time.

Consider `Cc1ccc([S+](=O)([O-])N(c2ccccc2)[S+](=O)([O-])C(F)(F)F)cc1`, for which the Potency entry in test [1], in [2], in test [3], in test [5] and in test [6] was “inactive” each time.
